Screening results (PubChem)
A selection: hits, their analogues and other compounds. The true share with any hit is near 2.4%.
PGE2 EP2 inh: human EP2 receptor antagonists, primary screen, TR-FRET cAMP, C6 glioma cells | 260,000 tested, 0.52% active | Prostaglandin E2 receptor EP2 subtype (Homo sapiens), P43116 | inhibition, % at 25 µM | AID 1422, 2008 | C6 glioma cells expressing human EP2; cells stimulated with saturating PGE2;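 active = percent inhibition above 40 after rounding to a whole number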;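 note: rat C6 glioma host cells with rolipram phosphodiesterase inhibitor present; the protocol text gives 20 µM as final concentration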
Target sequence (P43116 whole entry, looked up): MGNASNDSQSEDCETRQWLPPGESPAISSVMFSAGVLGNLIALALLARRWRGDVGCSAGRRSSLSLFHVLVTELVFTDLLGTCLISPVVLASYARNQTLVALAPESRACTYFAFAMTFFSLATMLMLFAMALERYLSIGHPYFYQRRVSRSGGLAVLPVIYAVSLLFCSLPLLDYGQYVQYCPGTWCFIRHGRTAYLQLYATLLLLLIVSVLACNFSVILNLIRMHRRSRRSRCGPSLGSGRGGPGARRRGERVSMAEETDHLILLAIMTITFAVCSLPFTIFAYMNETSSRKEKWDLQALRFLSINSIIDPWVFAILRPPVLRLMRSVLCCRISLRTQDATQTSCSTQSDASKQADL
S1P4 ag: S1P4 receptor agonists, primary screen, cell-based; S1P4-expressing cell line, agonist reporter assay; activation, % at 4.98 µM; 220,000 tested, 0.35% active; Sphingosine 1-phosphate receptor 4 (Homo sapiens), O95977; in the data active = activation above about 11%;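 note: 0% = DMSO vehicle and 100% = reference agonist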
EP2 mod: EP2 receptor modulators, cAMP readout, primary screen, cell-based, HTRF cAMP, PGE2 stimulation | AID 940, 2007 | induction, % at 25 µM | 260,000 tested, 0.83% active | EP2-expressing cells, cAMP HTRF FRET, PGE2 co-stimulation | Prostaglandin E2 receptor EP2 subtype (Homo sapiens), P43116;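 active = compounds whose cAMP rise, as percent of the full-agonist control response, exceeds 60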;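 note: rat C6 glioma line stably carrying human EP2 under a CMV promoter; the protocol text gives 20 µM as final concentration; 100% = response of wells given 1 µM PGE2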
S1P3 antag: S1P3 receptor antagonists, primary screen, cell-based; Sphingosine 1-phosphate receptor 3 (Homo sapiens), Q99500; CHO S1P3 NFAT-BLA reporter, FRET fluorescence, antagonist mode; 170,000 tested, 0.27% active; inhibition, % at 4.98 µM; AID 485, 2006;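 active = inhibition above the plate cutoff, the mean inhibition of test wells on that plate plus 3 SD, cut at about 28% in these data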;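 note: cells challenged with S1P at its EC80 of 0.8 µM; blue over green emission ratio from cleaved BLA substrate after 4 h stimulation; 0% = S1P-stimulated wells and 100% = unstimulated DMSO-only wells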
Insulin prom inh: inhibitors of insulin promoter-driven GFP, primary screen, imaging, TRM-6 cells (human fetal islet line), eGFP reporter, cell count; inhibition, % at 2 µM; reporter expression induced with tamoxifen; 130,000 tested, 0.9% active;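 active = inhibition above the mean plus 3 SD, with well images judged a real hit on visual review, cut at about 60% in these data, passing the limit was not always enough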
S1P4 antag: S1P4 receptor antagonists, primary screen, cell-based; S1P4-expressing cells, antagonist mode, reporter read-out; inhibition, % at 4.98 µM; 220,000 tested, 0.26% active; AID 1510, 2009; in the data active = inhibition above about 29%;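 note: 0% = wells stimulated with agonist and 100% = vehicle wells without agonist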
The depositor's hits bear a star; . = no result shown; + = active, no number; ! = not active in a repeat.

SMILES | PGE2 EP2 inh | S1P4 ag | EP2 mod | S1P3 antag | Insulin prom inh | S1P4 antag
CCOC(=O)C1=C(C)NC(=S)N(C(C)=O)C1c1ccccc1 (stereo unspecified) | . | 2 | 65* | . | -33 | -26
OCCN1CCN(CCCN2c3ccccc3Sc3ccc(Cl)cc32)CC1 | 17 | -1 | -37 | 7 | 24 | -16
Cc1cc(OC(=O)c2ccccc2)n(CCC#N)n1 | 20 | 0 | 24 | 102* | . | -1
C=CCc1cc(Cl)ccc1OCCOCCNC(C)CC (stereo unspecified) | 5 | 2 | -42 | -5 | . | 4
OCc1cc(C(O)CNCCCCCCOCCCCc2ccccc2)ccc1O (stereo unspecified) | 17 | -1 | 69* | 10 | . | -1
CCC(CC)c1nnc(NC(=O)CCCOc2ccccc2)s1 | 9 | . | 62* | . | . | .
O=C(COc1ccccc1-c1ccccc1)c1ccccc1 | 5 | -1 | 41 | 0 | . | -4
CCOC(=O)C(C)n1nc(C)n2c(cc3sc(C)cc32)c1=O (stereo unspecified) | . | . | -3 | . | . | .
COc1cc(C2C(C#N)=C(N)Oc3c2cc(Cl)c2ccccc32)cc(Br)c1O (stereo unspecified) | 9 | . | -87 | . | . | .
CCCc1nc2ccccc2[nH]1 | 12 | 1 | 2 | . | 80* | 13
NC(=O)N[C@H](CC(=O)O)C(=O)O | 12 | . | -24 | . | . | .
CCOC(=O)C(C)Sc1nc(-c2ccccc2)ccc1C#N (stereo unspecified) | 6 | . | 62* | . | . | .
COc1ccc(Nc2nc3c(C)cccn3c(=O)c2C=NCc2ccccc2)cc1 | 3 | 0 | 64* | 6 | 0 | -1
CCC1CCCCN1C(=O)CSc1nnc(-c2ccco2)o1 (stereo unspecified) | 13 | 0 | 20 | -24 | 86* | -13
CC1CCN(c2nnc(N3CCC(C)CC3)c3ccccc23)CC1 | 3 | -1 | 8 | -11 | . | -5
CCc1nc2ccccc2n1CCc1ccccc1 | 3 | 1 | -27 | -8 | . | -3
COc1ccc(NC(=O)c2cc3c(-c4ccc(OC)c(OC)c4)nn(C)c3s2)cc1OC | 43* | 2 | -27 | . | . | -12
COC(=O)c1cc2sc(Cl)cc2n1CC(=O)Nc1cccc(SC)c1 | 29 | -1 | 15 | 59* | . | -1
CC(=O)c1cccc(NC(=O)c2ccc(-c3ccccc3[N+](=O)[O-])o2)c1 | 47* | 1 | -69 | -2 | 34 | -21
COC(=O)C1=NN(c2ccc(C)cc2)C2(S1)SC(C(C)=O)=C(C)N2c1ccccc1 (stereo unspecified) | 7 | 1 | 63* | . | 0 | -3
CCc1c(C)[nH]c2ccc(C)cc2c1=S | 16 | . | 54 | . | . | .
OC(CN1CCC2(CC1)CC(O)c1ccc3ccccc3c1O2)c1ccc(Cl)cc1 (stereo unspecified) | 50* | . | -86 | . | . | .
CSC1=NCCN1S(=O)(=O)c1ccc(C)cc1 | 4 | -1 | -17 | -5 | 79* | -6
Cn1c(=O)n(Cc2ccccc2F)c2ccccc21 | 8 | 1 | 30 | 0 | -294 | -18
N/C(Cc1ccc([N+](=O)[O-])cc1)=N\OC(=O)c1ccccc1F | 5 | -2 | 0 | -7 | . | -4
SMILES | PGE2 EP2 inh | S1P4 ag | EP2 mod | S1P3 antag | Insulin prom inh | S1P4 antag
CCC(C(=O)OC)n1c(-c2ccccc2)nc2ccccc2c1=O (stereo unspecified) | 7 | 1 | 69*! | -16 | . | -7
CC(C)NC(=O)C1CC(=O)N(c2ccc(C(C)C)cc2)C1 (stereo unspecified) | 8 | . | -18 | . | . | .
COC(=O)c1c(NC(=O)c2nc3nc(C)cc(C(F)F)n3n2)sc2c1CCC2 | 10 | 0 | 6 | . | 23 | -26
CCCn1c(NCc2ccccc2)nc2c1c(=O)n(C)c(=O)n2C | 13 | . | 5 | . | . | .
c1ccc(CCN(Cc2ccccc2)Cc2nc(C3CC3)no2)cc1 | 11 | -2 | 62* | -4 | . | -2
CC(Oc1ccccc1)C(=O)OCC(=O)NC(=O)NCc1ccco1 (stereo unspecified) | 4 | 0 | -15 | . | 25 | -7
CCC(=O)n1nc(-c2ccccc2)nc1NCc1ccccc1 | 6 | 0 | 56 | -19 | 86* | -30
COc1cc(C)c(CNC(=O)c2ccc(-n3cnnc3)cc2Cl)cc1C(C)C | 3 | . | 6 | . | . | .
COc1ccccc1CC(C)NC(=O)c1csc(C(C)=O)c1 (stereo unspecified) | 6 | . | -46 | . | . | .
CC(C)=CC(=O)OCC(=O)Nc1ccc(SC(F)F)cc1 | 2 | 1 | -5 | -14 | . | -1
CCOc1cc(C)nc(NCc2ccccc2)n1 | 3 | 1 | 63* | . | 13 | -1
Nc1cccnc1Sc1cc(Cl)cc(Cl)c1 | 9 | -1 | -9 | . | 90* | -19
O=C(O)c1ccccc1-c1ccccc1C(=O)Nc1ccc2c(c1)[nH]c(=O)c1ccccc12 | 46*! | 1 | 7 | 4 | . | 5
Cc1c(NC(=O)Nc2c(Cl)cccc2Cl)c(=O)n(-c2ccccc2)n1C | 48*! | 0 | 11 | -2 | . | -2
CCCCNc1nc(N)nc(-c2cc(Cl)ccc2O)n1 | 9 | -1 | 64* | -5 | 15 | -10
COc1ccc(N2C(=O)C(Cl)=C(Oc3cccc(OC)c3)C2=O)cc1 | 100* | 2 | -52 | 18 | . | -6
COCCN1CC(C(=O)NCCn2nc3c(C)cc4ccccc4n3c2=O)CC1=O (stereo unspecified) | 5 | . | 2 | . | . | .
O=S(=O)(c1cc(Cl)ccc1Cl)N1CCN(Cc2ccc3c(c2)OCO3)CC1 | 4 | -4 | -5 | 86* | . | 12
CC(=O)NC1C(=O)SC1(C)C (stereo unspecified) | 8 | -2 | 17 | -3 | 88* | -19
CCn1nnc2sc3c(c2c1=O)CCC(C)C3 (stereo unspecified) | 15 | -1 | 25 | . | 78* | -10
Cc1cccn2cc(-c3ccc(Cl)cc3)nc12 | 1 | 1 | -16 | 20 | . | -1
CC1(C)CC(=O)C2=C(C1)OC1=C(C(=O)CC(C)(C)C1)C2c1ccc(O)c([N+](=O)[O-])c1 | 8 | -2 | 29 | -4 | 0 | -8
CCOc1ccccc1NC(=O)C1OC2OC3(CCCCC3)OC2C2OC3(CCCCC3)OC12 (stereo unspecified) | 50* | . | 0 | . | . | .
COCCCNC(=O)c1cc2c(n(-c3ccc(OC)cc3)c1=O)CC(C)(C)CC2=O | 8 | . | 3 | . | . | .
Cc1nn2c(NCCCO)c3c(nc2c1-c1ccccc1)CCCC3 | . | . | -22 | . | . | .
Cc1ccc(-c2nnc(N)s2)cc1 | 3 | -1 | 0 | -15 | 7 | 4
O=C(O)c1cc(-c2ccc(-c3ccccc3)cc2)nc2cc3ccccc3cc12 | 46* | . | -52 | . | . | .
COC(=O)C1C2C=CC3(CN(CCc4ccccc4)C(=O)C13)O2 (stereo unspecified) | 51*! | -1 | -10 | 16 | 0 | 14
